Data on 14 compounds can be found in PubChem BioAssay (Tox21).

The nature of test [1]: qHTS assay to identify small molecule antagonists of the estrogen receptor alpha (ER-alpha) signaling pathway using the BG1 cell line in the presence of 0.1 nM 17-beta-estradiol - cell viability counter screen (AID 1259241). Further: nearly all actives have a fitted effect of over 40% in size. The essentials:
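VM7Luc4E2 cells (endogenous full-length ER-alpha, 4xERE-luciferase), cultured 5 days in charcoal-stripped serum, exposed to compounds with 0.1 nM 17beta-estradiol (final) for 22 hr at 37C. Viability read in same wells as live-cell protease fluorescence after 30 min.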
Background: In qHTS, concentration-response curves come from the screen itself.

A short description of test [2]: qHTS assay to identify small molecule antagonists of the androgen receptor (AR) signaling pathway using the MDA cell line in the presence of 0.5 nM R1881 - cell viability counter screen (AID 1259242). Further: nearly all actives have a fitted effect of over 45% in size. Summed up: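 R1881 at 0.5 nM final stimulated MDA-kb2 cells during 16 hr compound treatment at 37C. Cytotoxicity read: CellTiter-Fluor fluorescence after 30 min.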
A short description of test [3]: qHTS assay to identify small molecule HDAC inhibitors (AID 1259364). Further: potency means the concentration at half of the fitted maximal effect.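 Further: wild-type HCT-116 cells with endogenous class I/II HDAC activity; nearly all actives have a fitted effect of over 45% in size.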 The essentials:
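Relative class I and II HDAC activity is taken from the luminogenic signal in HCT-116 cells, with compound exposure 2 hr and reagent development 30 min at room temperature.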

Test [4] in a line: qHTS assay to identify small molecule HDAC inhibitors - cell viability counter screen (AID 1259365). Further: series mostly up to about 92 µM; nearly all actives have a fitted effect of over 50% in size. The essentials: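 Wild-type HCT-116 cells, 1,500/well, cultured overnight, then compound-treated 2 h at 37 C. Viability measured as ATP luminescence with CellTiter-Glo after 30 min at room temperature.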
A short description of test [5]: qHTS assay to identify small molecule agonists of the sonic hedgehog signaling (Shh) pathway - cell viability counter screen (AID 1259366). Further: nearly all actives have a fitted effect of over 50% in size. The essentials:
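NIH/3T3-derived Gli1-Luc reporter cells, 2,000 per well, received compound after 4 h and were treated about 23 h at 37C. Viability measured in the same wells by CellTiter-Fluor fluorescence after 1 h.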

Test [6] can be described thus: qHTS assay to identify small molecule antagonists of the sonic hedgehog signaling (Shh) pathway - cell viability counter screen (AID 1259367). Further: nearly all actives have a fitted effect of over 55% in size. The essentials: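 After a 4 hr settling period, 3T3 Gli1-Luc cells were treated with DMSO-dissolved chemicals and conditioned medium, kept 24 hr at 37C in 5% CO2, and assayed for viability by CellTiter-Fluor fluorescence following 1 hr reagent incubation.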

The nature of test [7]: qHTS assay to identify small molecule agonists of the sonic hedgehog signaling (Shh) pathway (AID 1259368; calls by dose curve;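 further: NIH/3T3-derived 3T3Gli1-Luc cells carrying a stable Gli1-driven firefly luciferase reporter; series mostly up to about 92 µM; nearly all actives have a fitted effect of over 15% in size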). Summed up: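 Mouse fibroblast (NIH/3T3) reporter cells with stably integrated Gli1-Luc were treated 24 hr with compound; firefly luciferase luminescence served as the read-out.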
Test [8] is described as follows: qHTS assay to identify small molecule antagonists of the sonic hedgehog signaling (Shh) pathway (AID 1259369; calls by dose curve; further: nearly all actives have a fitted effect of over 45% in size; further: potency means the concentration at half of the fitted maximal effect). Summed up:
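Conditioned medium drives Shh signalling in 3T3Gli1-Luc cells; compounds in DMSO co-applied, 24hr at 37 C, then luciferase luminescence.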

A short description of test [9]: qHTS assay to identify small molecule agonists of the estrogen receptor beta (ER-beta) signaling pathway - cell viability counter screen (AID 1259380). Further: nearly all actives have a fitted effect of over 30% in size. The essentials:
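Cells used were ER-beta-UAS-bla HEK293T in medium with 2% charcoal-stripped FBS. They were treated for 16 hr at 37C. Viability came from CellTiter-Glo luminescence.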

Test [10] can be described thus: qHTS assay to identify small molecule antagonists of the estrogen receptor beta (ER-beta) signaling pathway - cell viability counter screen (AID 1259382). Further: series mostly up to about 92 µM; nearly all actives have a fitted effect of over 55% in size. The essentials: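 Agonist-stimulated (1nM E2) ER-beta-UAS-bla HEK293T cells are incubated with library compounds for 16 hr at 37C. Cell viability is then assessed in the reporter-assay wells by adding CellTiter-Glo and reading luminescence after 30 min.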

Test [11] in a line: qHTS assay to identify small molecule agonists or antagonists of the thyroid stimulating hormone receptor (TSHR) signaling pathway - wild type cell line counter screen (AID 1259384; calls by dose curve). The essentials: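 Wild-type HEK293 cells were plated 18 h at 37 C/5% CO2, pin-dosed with compound plus Ro20-1724 medium, held 30 min at room temperature, then given cAMP-d2 and anti-cAMP-cryptate; fluorescence was read after 1 h. Fifteen concentrations, triplicate.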

The target in test [12] is Thyrotropin receptor (Homo sapiens) (UniProt P16473). Description: qHTS assay to identify small molecule antagonists of the thyroid stimulating hormone receptor (TSHR) signaling pathway (AID 1259385; calls by dose curve; further: nearly all actives have a fitted effect of over 20% in size). The essentials: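 TSHR-HEK293 cells were plated and held 18 h at 37C/5% CO2, then given compound plus Ro20-1724 and stimulated with TSH at 1.5 ng/mL final. After 30 min at room temperature, cAMP was detected with cAMP-d2/anti-cAMP-cryptate (1 h) by fluorescence.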
Thyrotropin receptor (Homo sapiens), sequence (P16473 whole entry, looked up): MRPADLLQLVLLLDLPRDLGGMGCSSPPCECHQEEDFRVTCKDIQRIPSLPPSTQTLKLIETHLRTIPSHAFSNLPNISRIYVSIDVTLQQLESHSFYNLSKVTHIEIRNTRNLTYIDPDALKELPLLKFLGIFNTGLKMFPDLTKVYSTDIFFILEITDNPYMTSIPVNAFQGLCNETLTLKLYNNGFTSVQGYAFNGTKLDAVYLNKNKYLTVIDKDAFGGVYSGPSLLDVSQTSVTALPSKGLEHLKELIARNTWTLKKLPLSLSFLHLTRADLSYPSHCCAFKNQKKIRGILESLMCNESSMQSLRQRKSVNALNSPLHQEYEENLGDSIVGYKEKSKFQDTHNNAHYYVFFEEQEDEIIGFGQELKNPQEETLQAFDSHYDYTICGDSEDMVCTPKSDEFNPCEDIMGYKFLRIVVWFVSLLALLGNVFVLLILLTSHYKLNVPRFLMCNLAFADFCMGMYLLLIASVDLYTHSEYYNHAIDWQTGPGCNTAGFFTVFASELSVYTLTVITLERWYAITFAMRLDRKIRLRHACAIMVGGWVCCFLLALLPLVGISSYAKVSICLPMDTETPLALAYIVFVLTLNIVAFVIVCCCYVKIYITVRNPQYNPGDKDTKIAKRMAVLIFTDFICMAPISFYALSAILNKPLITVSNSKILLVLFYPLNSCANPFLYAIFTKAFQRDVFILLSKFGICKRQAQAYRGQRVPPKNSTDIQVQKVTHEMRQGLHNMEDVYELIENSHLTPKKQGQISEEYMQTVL

In test [13] the target is Estrogen receptor beta (Homo sapiens) (UniProt Q92731). Description: qHTS assay to identify small molecule antagonists of the estrogen receptor beta (ER-beta) signaling pathway (AID 1259378; active means well fitted inhibition curve with a large enough effect in the signal ratio in the repeat runs, not every such curve was filed as active; the % refers to the signal ratio). Summed up:
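ER-beta-UAS-bla HEK293T (GripTite) cells in 2% charcoal-stripped FBS medium were preincubated 6 hr at 37C, dosed with compound, then stimulated with 1 nM E2 (final) for 16 hr; beta-lactamase reporter read by B/G FRET fluorescence after 2 hr substrate loading.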

Test [14] is described as follows: qHTS assay to identify small molecule agonists of the androgen receptor (AR) signaling pathway in the presence of an antagonist - cell viability counter screen (AID 1259379).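 Further: MDA-kb2 human breast cancer cells carrying an MMTV luciferase reporter; series mostly up to about 92 µM; nearly all actives have a fitted effect of over 25% in size.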 The essentials: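 A CellTiter-Fluor read-out measured viability of MDA-kb2 reporter cells (MMTV promoter with AR and GR response elements). Treatment: nilutamide 3.0uM final with compounds at 15 concentrations, 16 hr, 37C, 0% CO2.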

Test [15] deals with Estrogen receptor beta (Homo sapiens) (UniProt Q92731). Description: qHTS assay to identify small molecule agonists of the estrogen receptor beta (ER-beta) signaling pathway (AID 1259377; active means well fitted activation curve with a large enough effect in the signal ratio in the repeat runs, not every such curve was filed as active; the % refers to the signal ratio). The essentials:
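ER-beta-UAS-bla HEK293T cells in medium with 2% charcoal-stripped FBS were exposed to compounds for 16 h at 37C. Beta-lactamase reporter activity was read as fluorescence after 2 h with LiveBLAzer B/G FRET substrate at room temperature.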

Test [16] concerns the target Estrogen receptor (Homo sapiens) (UniProt P03372). The test can be described thus: qHTS assay to identify small molecule antagonists of the estrogen receptor alpha (ER-alpha) signaling pathway using the BG1 cell line in the presence of 0.1 nM 17-beta-estradiol (AID 1259244). Further: nearly all actives have a fitted effect of over 50% in size. Summed up: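 VM7Luc4E2; 4xERE-luciferase; 0.1 nM E2 final; 22 h co-incubation, 37C; ONE-Glo luminescence after 30 min at room temperature.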

Test [17] has the same target. Description: qHTS assay to identify small molecule agonists of the estrogen receptor alpha (ER-alpha) signaling pathway in the presence of an antagonist (AID 1259383; calls by dose curve; further: top concentration of the series differs between compounds; nearly all actives have a fitted effect of over 15% in size). The essentials:
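Using VM7Luc4E2 cells seeded 24hr before treatment, antagonist ICI-182,780 (10.0nM final) was added, followed by compounds at 15 concentrations. Plates incubated 22hr; ONE-Glo luminescence quantified reporter activity.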

Test [18] is described as follows: qHTS assay to identify small molecule phospholipidosis (PLD) inducers (AID 1259344; active means well fitted curve in the direction sought with a large enough effect; an effect the other way counts as inactive or inconclusive). Summed up:
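HepG2 cells grown on collagen I take up LipidTOX Red while exposed to compound for 24 h; after fixation they are imaged at 20x and pit metrics are extracted.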

Inconclusive results are not listed. A structure can be active in one record and inactive in another. Active and inactive are the calls of the source. Unless noted, the call rests on the fitted dose curve; in most records, active means well fitted curve in the direction sought with a large enough effect in the repeat runs; inconclusive means weak or mixed curves; inactive means no such curve, though single readings can be large; an effect the other way counts as inactive or inconclusive.

Estrogen receptor beta (Homo sapiens), sequence (Q92731 whole entry, looked up): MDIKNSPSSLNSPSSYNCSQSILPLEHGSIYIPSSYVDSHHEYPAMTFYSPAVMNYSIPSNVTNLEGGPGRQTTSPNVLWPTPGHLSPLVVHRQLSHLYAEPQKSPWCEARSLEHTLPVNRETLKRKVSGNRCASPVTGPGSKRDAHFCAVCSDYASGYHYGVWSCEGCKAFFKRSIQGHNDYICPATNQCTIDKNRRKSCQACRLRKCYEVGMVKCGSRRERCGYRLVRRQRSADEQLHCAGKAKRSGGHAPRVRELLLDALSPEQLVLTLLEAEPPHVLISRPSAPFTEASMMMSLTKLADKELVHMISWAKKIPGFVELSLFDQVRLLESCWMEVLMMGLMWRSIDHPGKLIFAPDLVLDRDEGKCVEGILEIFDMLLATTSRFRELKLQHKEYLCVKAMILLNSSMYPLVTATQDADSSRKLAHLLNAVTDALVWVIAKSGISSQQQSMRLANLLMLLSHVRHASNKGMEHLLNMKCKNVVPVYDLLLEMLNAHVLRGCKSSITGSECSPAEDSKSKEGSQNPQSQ
Estrogen receptor (Homo sapiens), sequence (P03372 whole entry, looked up): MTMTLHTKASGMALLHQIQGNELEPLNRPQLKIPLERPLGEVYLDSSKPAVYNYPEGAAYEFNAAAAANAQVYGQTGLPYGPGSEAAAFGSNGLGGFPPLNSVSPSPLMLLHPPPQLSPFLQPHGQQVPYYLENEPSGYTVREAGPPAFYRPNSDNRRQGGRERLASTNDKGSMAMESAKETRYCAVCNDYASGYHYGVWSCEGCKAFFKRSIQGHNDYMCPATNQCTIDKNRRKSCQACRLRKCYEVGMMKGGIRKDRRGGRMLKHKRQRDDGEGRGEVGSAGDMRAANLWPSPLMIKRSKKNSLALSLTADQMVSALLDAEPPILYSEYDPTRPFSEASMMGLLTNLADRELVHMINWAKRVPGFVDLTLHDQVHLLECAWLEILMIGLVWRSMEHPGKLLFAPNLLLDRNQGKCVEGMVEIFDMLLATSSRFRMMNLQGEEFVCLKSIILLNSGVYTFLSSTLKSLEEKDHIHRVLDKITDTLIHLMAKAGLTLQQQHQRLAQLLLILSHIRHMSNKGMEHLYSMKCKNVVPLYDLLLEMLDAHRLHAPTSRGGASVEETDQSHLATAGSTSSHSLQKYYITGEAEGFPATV

For `OC[P+](CO)(CO)CO`, the Potency result in test [1], in test [2], in test [3], in test [4], in [5] and in test [6] was “inactive” throughout. Moreover, the Potency entry in test [7], in [9], in test [10] and in [12] was “inactive” each time. In test [8], the Potency was 31 µM (active) and inactive. Besides, the compound was called inactive in test [11].

As for `O=S(=O)(c1ccccc1)c1ccccc1`, the Potency result in [1], in test [2], in test [3], in test [4], in [5] and in test [6] was “inactive” in each case. Also, the Potency result in [7], in test [8], in [13], in test [14], in [10] and in test [12] was “inactive” in each case. Also, the compound was called inactive in test [11].

For `Cc1ncc(C[n+]2csc(CCO)c2C)c(N)n1`, the Potency entry in [1], in [2], in [3], in [4], in test [5] and in [6] was “inactive” throughout. The Potency result in test [7], in test [8], in test [15], in test [13], in [14] and in test [9] was “inactive” each time. Besides, in [12], the Potency entry is “inactive”. Also, the outcome in [11] was inactive.

In the case of `CC1(C)CC(=O)CC(C)(C)N1[O]`, the Potency entry in test [1], in test [2], in test [3], in test [4], in test [5] and in test [6] was “inactive” each time. Besides, the Potency result in [7], in [8], in [13], in test [14], in test [9] and in test [10] was “inactive” throughout. The outcome in test [11] was inactive.

Regarding `COC1=CC(=O)O[C@@H](/C=C/c2ccc3c(c2)OCO3)C1`, the Potency entry in test [1], in test [2], in test [5], in test [6], in test [7] and in [14] was “inactive” each time. Also, the Potency entry in [10] and in [12] was “inactive” each time. In [3], the Potency is 23.3 µM (active). Further, in test [11], the result was inactive.

`CC(C)CCCCCCCOC(=O)c1ccccc1C(=O)OCCCCCCCC(C)C`: the Potency result in [1], in test [2], in test [3], in [5], in test [6] and in test [7] was “inactive” in each case. The Potency result in test [8], in test [15], in test [13], in test [14], in [9] and in test [10] was “inactive” each time. Also, in [12], the Potency result is “inactive”. Also, the outcome in [11] was inactive.

`Nc1cc(Cl)cc(C(=O)O)c1Cl`: the Potency entry in [1], in [2], in [3], in test [5], in test [6] and in test [8] was “inactive” in each case. In addition, the Potency result in test [15], in [13], in [14] and in test [9] was “inactive” in each case.

For `CCCC[N+](CCCC)(CCCC)CCCC`, the Potency result in test [1], in test [2], in [16], in test [3], in [5] and in test [7] was “inactive” each time. For the same compound, the Potency entry in [8], in test [9], in [10] and in test [17] was “inactive” in each case.

Regarding `CC(C)[C@@H](C(=O)O[C@@H](C#N)c1cccc(Oc2ccccc2)c1)c1ccc(Cl)cc1`, the Potency entry in test [1], in test [2], in test [3], in [5], in [6] and in [7] was “inactive” each time. Besides, the Potency result in test [15], in test [14], in test [9] and in [12] was “inactive” throughout. Moreover, the compound was called inactive in test [11].

As for `CC[N+]1(C)CCCC(OC(=O)C(O)(c2ccccc2)c2ccccc2)C1` (centres undefined), the Potency entry in test [1], in test [2], in test [3], in test [4], in [5] and in [6] was “inactive” throughout. Further, the Potency entry in [7], in test [8], in [14], in test [9] and in [12] was “inactive” throughout. Further, the result in test [18] and in test [11] was inactive.

As for `N#CC(C#N)=C(C#N)C#N`, the Potency result in [1], in test [2], in test [16], in test [4], in test [7] and in [15] was “inactive” each time. Also, the Potency entry in test [13], in test [9], in [10] and in [17] was “inactive” each time. Besides, in test [8], the Potency was 14.3 µM (active). Further, in test [11], the outcome was inactive.

As to `C[C@H](N)[C@H](O)c1ccc(O)c(O)c1`, the Potency result in test [2], in [16], in test [3], in test [4], in test [5] and in test [6] was “inactive” in each case. Moreover, the Potency entry in test [7], in [15], in [14], in [10] and in [17] was “inactive” each time. Also, in test [18], the call was inactive.

Take `CCSCc1ccccc1OC(=O)NC`: the Potency result in test [1], in test [16], in [3], in test [4], in test [5] and in test [6] was “inactive” throughout. In addition, the Potency result in test [8], in test [15], in test [14], in test [9], in test [10] and in [17] was “inactive” in each case. Further, the Potency result in test [12] was “inactive”. The outcome in test [11] was inactive.

In the case of `O=[N+]([O-])O[C@H]1CO[C@H]2[C@@H]1OC[C@H]2O[N+](=O)[O-]`, the Potency result in test [1], in test [16], in test [3], in [4], in test [5] and in test [6] was “inactive” in each case. Moreover, the Potency result in test [7], in [8], in test [15], in test [13], in test [14] and in [10] was “inactive” each time. Besides, the Potency result in test [17] and in test [12] was “inactive” throughout. In addition, the compound was classed as inactive in test [18] and in [11].
